Most compounds without a hit are left out; they make up all but 2.4% or so of the library.
Pol eta inh – DNA polymerase eta (human) inhibition | actives 1.2% (n = 390,000) | recombinant Pol eta, fluorescent DNA replication assay | Potency, µM (titrated, usually from 114 µM), for the others: top-dose activity change, negative = inhibition, hits mostly inhibitors | Q9Y253 | AID 588591; also: % is scaled to controls: 0 for no effect and ±100 for the full control effect
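Fluorescent replication assay: 50 nM final substrate added after a 15 min room-temperature compound preincubation with 10 nM enzyme. Signal taken at 0 min and again at 10 min.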
FEN1 inhibitor – blocks human flap endonuclease 1. Potency, µM (doses to about 114 µM), for the others: at the top dose activity change, negative = inhibition, hits mostly inhibitors. Recombinant FEN1 flap cleavage, fluorescence, 15 min. AID 588795. actives 0.35% (n = 390,000); also: % is scaled to controls: 0 for no effect and ±100 for the full control effect; nearly all actives have a fitted effect of over 65% in size
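Nuclease activity of 10 nM FEN1 was measured after 15 min of room-temperature exposure to titrated compounds, by adding 50 nM flap substrate and reading plates at 0 and 15 min.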
WRN helicase inh – WRN helicase (human) inhibition. WRN helicase unwinding, fluorescent forked duplex, kinetic. Potency, µM (titrated, usually from 114 µM), without a hit: top-dose activity change, negative = inhibition, most hits filed as inhibitors. actives 0.46% (n = 360,000); also: % is scaled to controls: 0 for no effect and ±100 for the full control effect; nearly all actives have a fitted effect of over 55% in size
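Fluorescence dequenching readout, ex 525 nm/em 598 nm, kinetic mode: forked duplex DNA (100 nM final) with adjacent fluorophore and quencher unwound by WRN (20 nM final) with 2 mM ATP. Compound preincubation 15 min, room temperature.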
POLI inh – inhibitors of human DNA polymerase iota. AID 588590. Pol iota fluorescent replication assay, 10 min. Potency, µM (doses to about 115 µM), for inactives: top-dose activity, negative = inhibition, most hits filed as inhibitors. actives 1% (n = 390,000)
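Pol iota at 10 nM preincubated 15 min with compounds at room temperature; reaction started with fluorescent substrate, 50 nM final. Fluorescence read kinetically at 0 and 10 min; buffer-only wells as negative control.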
POLK inh – blocks human DNA polymerase kappa activity | purified Pol kappa, fluorescent DNA synthesis assay, 10 min | Potency, µM (series often up to 107 µM), for inactives: top-dose activity, negative = inhibition, actives largely listed as inhibitors | actives 0.53% (n = 400,000) | AID 588579; also: % is scaled to controls: 0 for no effect and ±100 for the full control effect
Target sequence (Q9UBT6 whole entry, looked up): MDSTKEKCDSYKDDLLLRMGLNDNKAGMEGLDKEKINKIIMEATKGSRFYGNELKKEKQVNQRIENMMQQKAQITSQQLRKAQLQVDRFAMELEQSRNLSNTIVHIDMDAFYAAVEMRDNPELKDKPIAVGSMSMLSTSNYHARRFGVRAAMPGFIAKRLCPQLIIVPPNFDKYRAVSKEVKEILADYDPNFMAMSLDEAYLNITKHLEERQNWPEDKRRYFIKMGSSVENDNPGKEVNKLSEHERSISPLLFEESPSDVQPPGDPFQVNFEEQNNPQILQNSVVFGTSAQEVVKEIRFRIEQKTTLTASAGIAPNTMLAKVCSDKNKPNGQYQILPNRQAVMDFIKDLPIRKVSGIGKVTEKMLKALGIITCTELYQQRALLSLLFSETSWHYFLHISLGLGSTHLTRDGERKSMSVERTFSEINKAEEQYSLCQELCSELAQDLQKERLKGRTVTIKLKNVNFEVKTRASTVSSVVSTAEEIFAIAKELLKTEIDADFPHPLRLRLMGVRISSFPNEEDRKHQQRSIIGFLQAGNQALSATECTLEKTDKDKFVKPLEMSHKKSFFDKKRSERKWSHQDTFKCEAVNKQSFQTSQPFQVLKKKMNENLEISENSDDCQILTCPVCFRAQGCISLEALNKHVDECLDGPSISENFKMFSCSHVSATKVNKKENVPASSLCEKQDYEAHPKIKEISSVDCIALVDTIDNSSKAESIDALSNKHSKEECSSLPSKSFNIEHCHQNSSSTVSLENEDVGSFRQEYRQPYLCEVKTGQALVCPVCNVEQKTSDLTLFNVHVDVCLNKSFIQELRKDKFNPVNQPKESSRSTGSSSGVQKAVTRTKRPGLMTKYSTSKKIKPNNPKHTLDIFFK
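10 nM Pol kappa preincubated 15 min at room temperature with compounds, then reaction started with substrate at 50 nM final. Fluorescence read kinetically at 0 and 10 min; buffer-only wells served as negative control.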
Pol beta inh – DNA polymerase beta (human) inhibition. actives 1.3% (n = 340,000). P06746. Pol beta primer extension/strand displacement, fluorescence kinetic. Potency, µM (doses to about 114 µM), without a hit: top-dose activity change, negative = inhibition, actives largely listed as inhibitors; also: % is scaled to controls: 0 for no effect and ±100 for the full control effect
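10 nM enzyme + cpd, 15 min RT; start with substrate 50 nM final; read 0 min and after 10 min RT. Corrected, normalized data; 4-parameter Hill curve fit.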
Numbers without * were called inactive; ? = inconclusive; . = no result given; ! = repeats disagree; [ ] = another dose, or the depositor's remark. Calls follow the shape of the dose curve; as a rule, active = well fitted curve in the direction sought with a large enough effect; inconclusive = small, poorly fitted or top-dose-only effect, or another doubt; inactive = no such curve, though single readings can be large; an effect the other way counts as inactive or inconclusive. Potency is read from the fitted curve at half-maximal effect.

SMILES	Pol eta inh	FEN1 inhibitor	WRN helicase inh	POLI inh	POLK inh	Pol beta inh
O=C1/C(=C\c2ccco2)SC(=S)N1Cc1ccccc1	?	-4%	-15%	-2%	-11%	?
Nc1ccc2nc(-c3ccc(-c4nc5ccc(N)cc5[nH]4)cc3)[nH]c2c1	-19%	?	-27%[11.6 µM]	?	50µM*	-15%
COc1cccc2sc3ccc(NCc4ccc5c(c4)OCO5)cc3c(=O)c12	-6%	?	-19%	16µM*	79µM*	?
O=C(N/N=C/c1ccncc1)c1cccc(N/N=C/c2ccncc2)c1	-29%	?	-14%	?	-17%	?
Nc1ccc(O)c2c(=O)cc(-c3ccccc3Cl)oc12	-12%	-8%	-12%	-19%	-11%	22µM*
CC1=NN(c2ccc(C(=O)OC(C)C)cc2)C(=O)/C1=C\C=C\c1ccco1	?	-9%	-4%	-2%	-3%	50µM*
COc1cc(C(=O)Nc2nnc(-c3sccc3C)s2)cc(OC)c1OC	13µM*	13%	50µM*	-9%	-7%	0%
Nc1cc(-c2ccncc2)c[nH]c1=O	?	1%	14%	10µM*	0%	-6%
O=C(O)c1cnn2c1C(=O)N(Cc1cccs1)CC2	32µM*	-3%	-4%	9%	7%	20µM*
NC(=O)c1ccc([N+](=O)[O-])cc1SCc1ccccc1	?	-2%	-30%	?	?	40µM*
COc1ccc(NC(=O)CCCn2nc(C)c3sc4ccccc4c3c2=O)cc1	-21%	-3%	.	9%	10%	0%
COc1ccc(NC(=O)CSc2nc(-c3ccco3)cc(C(F)(F)F)n2)cc1Cl	2%	-18%	.	5%	-17%	29%
CC(=O)N1CCc2cc(CNC(=O)Nc3cc(Cl)ccc3C)ccc21	-10%	-4%	.	12%	-4%[60.1 µM]	28µM*
O=C1Nc2ccc(I)cc2C1=Cc1cc(Br)c(O)c(Br)c1	.	35µM*	.	45µM*	?	.
Cc1cccc(CNc2ncncc2-c2ccccc2Cl)c1	.	.	.	.	8%[60.1 µM]	.
Cc1ccc(-n2nc(C)c3c(C)c(CCC(=O)NCc4ccccc4Cl)c(C)nc32)cc1	.	22%	.	33%	3%	2%
COc1ccc(N=C2NC(=O)/C(=C\c3ccco3)S2)cc1	?	-16%	?	40µM*	?	20µM*
CCCNC(=O)COC(=O)/C=C/c1ccco1	?	-16%	-4%	-17%	-18%	?
CS(=O)(=O)c1ccc2nc(NC(=O)c3ccc(=O)[nH]c3)sc2c1	50µM*	-5%	-17%	50µM*	-17%	-21%
CC(C)(C)n1ncc2c(=O)n(Cc3cccc(C(F)(F)F)c3Cl)cnc21	.	-23%	.	6%	-15%	.
Nc1nc(O)c(N=Nc2ccc(S(N)(=O)=O)cc2)c(=O)[nH]1	-18%	3%	-6%	151%	-6%	0%
O=C1C=CC(=O)C(C2=C3C(=O)N(CCc4ccccc4)CC(=O)N3CCC2)=C1	-13%	7%	40µM*	?	-23%	2%
Cc1ccc(-c2nc(SCC(=O)N(C)c3c(N)n(Cc4ccccc4)c(=O)[nH]c3=O)n[nH]2)cc1	-23%	0%	-1%	31%	-3%	89µM*
CC[C@@]1([C@@H]2O[C@@H]([C@H]3O[C@@](O)(CO)[C@H](C)C[C@@H]3C)C[C@@H]2C)CC[C@@H]([C@]2(C)CCC3(C[C@H](O)[C@@H](C)[C@@H]([C@@H](C)[C@@H](OC)[C@H](C)C(=O)O)O3)O2)O1 (some centres not stated)	.	.	.	.	15%[60.1 µM]	.
OC1OC[C@H](O)[C@@H](O)[C@@H]1O (some centres not stated)	.	.	.	.	5%[60.1 µM]	.
SMILES	Pol eta inh	FEN1 inhibitor	WRN helicase inh	POLI inh	POLK inh	Pol beta inh
CCOC(=O)c1c(O)c2c([nH]c1=O)CCCC2	-6%	-3%	8%	-12%	-9%	14%
COc1ccc(CN2C(=O)N(c3ccc(F)cc3)C(=O)C2CC(=O)Nc2cc(OC)cc(OC)c2)cc1 (configuration not stated)	-14%	4%	.	17%	-19%	2%
COC(=O)c1nc(NC(=O)C(C)(C)C)n[nH]1	2%	-16%	10%	79µM*	-8%	1%
CC1=NN(c2ccccc2)C(=O)C1=Cc1ccccc1	-2%	.	?	.	.	.
Cc1cc(C)c(NC(=O)C(=O)NCCc2csc(-c3ccc(F)cc3)n2)c(C)c1	-4%	-12%	.	-28%	-10%[60.1 µM]	10%
COc1ccccc1NC(=O)c1cnn(-c2ccccc2)c1-n1cccc1	-8%	3%	.	20%	-16%	0%
[O-][N+](=NC1C=Cc2ccccc21)C1C=Cc2ccccc21 (configuration not stated)	.	-13%	.	-14%	-6%	.
COc1cc(-c2noc(-c3ccc(N4CCCCC4)c([N+](=O)[O-])c3)n2)cc(OC)c1OC	-20%	-5%	.	-28%	-31%	45µM*
COc1cc(C[C@@H](C)[C@@H](C)Cc2ccc(O)c(OC)c2)ccc1O	-11%	-2%	-6%	2%	-11%	.
COC(=O)CN1C(=O)CSc2ccc(S(=O)(=O)Nc3cccc(Cl)c3C)cc21	-12%	-13%	.	25%	-8%	29%

Screening results (PubChem BioAssay)
